PubChem BioAssay (EPA / NIEHS)
Results filed as inconclusive are left out. Activity calls are given as the source filed them. Rule for the calls, unless noted: active = hit-call score of the fitted dose curve at least 0.9, where 1 is the maximum; inactive = score below 0.9.

How the values were obtained:
[1] = ACEA_ER_80hr: ACEA Biosciences xCELLigence Real-Time Cell Analysis on Estrogen Receptor Agonism for Proliferation (AID 2282667; active = hit-call score of the fitted dose curve at least 0.9, where 1 is the maximum); settings: T47D proliferation, impedance (xCELLigence), 80 h
Procedure, shortened: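 Cell-growth kinetics were measured by impedance in T47D cells treated continuously with compound (top 100 uM final, 1:4 steps, 8 points). Activity at 80 h was scored as signal gain over the DMSO baseline.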

[2] = APR_HepG2_CellCycleArrest_24hr: Apredica 24-hour HepG2 Assay for Cell Cycle Arrest (AID 2282905); settings: imaging, actives raise or lower the signal;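 note: cell cycle arrest scored as ratio of 2N to 4N nuclear DNA content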
Procedure, shortened: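 HepG2, 24 hr dosing, 10-pt 0.39–200 uM in duplicate, 0.5% DMSO. Fixed 3.7% formaldehyde, permeabilized 0.5% Triton X-100, Hoechst 33342 2 ug/mL. Imaged 20x; nuclear DNA content quantified; bidirectional fit vs DMSO.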

[3] = APR_HepG2_NuclearSize_24hr: Apredica 24-hour HepG2 Assay for Nuclear Size (AID 2282907); settings: high-content imaging, actives raise or lower the signal
Procedure, shortened: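 HepG2, 24 hr dosing, 10-pt 0.39–200 uM, duplicates, 0.5% DMSO final; 3.7% formaldehyde fix, 0.5% Triton X-100; Hoechst 33342 nuclear stain; ArrayScan HCS, Cell Cycle analysis → nuclear size; bidirectional fit vs DMSO.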

[4] = APR_HepG2_CellLoss_24hr: Apredica 24-hour HepG2 Assay for Cell Loss (AID 2282908); settings: high-content imaging;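 for AC50: fit in both directions so a hit may be cell loss or gain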
Procedure, shortened: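 10-pt dose, 0.39–200 uM, n=2/plate; DMSO 0.5% v/v final as negative control. Fix 3.7% formaldehyde 30 min RT, permeabilize 0.5% Triton X-100, stain Hoechst 33342 2 ug/mL, image 20x. Nuclear count, bidirectional fit vs DMSO.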

[5] = APR_HepG2_MicrotubuleCSK_24hr: Apredica 24-hour HepG2 Assay for Microtubule CSK Stabilty (AID 2282909); settings: HepG2 microtubule cytoskeleton imaging, actives raise or lower the signal
Procedure, shortened: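 Human liver HepG2, 24 h dosing, 0.39–200 uM ×10 conc, dup, 0.5% DMSO. 3.7% formaldehyde fix, 0.5% Triton perm, anti-alpha-tubulin (1:200)/Cy5 secondary + Hoechst. HCS imaging, 6 fields/well; gain/loss fit vs DMSO.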

[6] = APR_HepG2_MitoticArrest_24hr: Apredica 24-hour HepG2 Assay for Mitotic Arrest (AID 2282910); settings: high-content imaging, actives raise or lower the signal
Procedure, shortened: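 HepG2 human liver cells were exposed to compounds at 0.39–200 uM (10 concentrations, duplicate) in 0.5% v/v DMSO for 24 hr, then fixed and immunostained for phospho-histone H3 with Hoechst 33342. Mitotic arrest came from HCS fluorescent imaging, fitted bidirectionally against DMSO.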

[7] = APR_HepG2_MitoMass_24hr: Apredica 24-hour HepG2 Assay for Mitochondrial Mass (AID 2282912); settings: high-content imaging, actives raise or lower the signal
Procedure, shortened: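 Mitochondrial mass is read as MitoTracker Red fluorescence intensity from automated imaging, with bidirectional curve fitting relative to DMSO. HepG2 cells received compound (0.39–200 uM, 0.5% DMSO final) for 24 hr and were dye-loaded (250 nM, 30 min) before formaldehyde fixation.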

[8] = APR_HepG2_p53Act_24hr: Apredica 24-hour HepG2 Assay for p53 Activation (AID 2282913); settings: high-content imaging, actives raise or lower the signal;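 note: p53 protein immunofluorescence averaged per cell in HepG2 with Hoechst nuclei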
Procedure, shortened: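 Automated fluorescence imaging quantifies p53 immunostaining in HepG2 cells after a 24 hr exposure (0.39–200 uM, duplicate, 0.5% DMSO). Nuclei are located by Hoechst 33342 staining.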

[9] = APR_HepG2_CellCycleArrest_72hr: Apredica 72-hour HepG2 Assay for Cell Cycle Arrest (AID 2282914); settings: high-content imaging, actives raise or lower the signal
Procedure, shortened: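 Cell cycle arrest in HepG2 was scored from nuclear DNA content after 72 hr compound treatment (0.39–200 uM). Activity, either gain or loss, was fitted against the DMSO baseline.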

[10] = APR_HepG2_CellLoss_72hr: Apredica 72-hour HepG2 Assay for Cell Loss (AID 2282915); settings: high-content imaging
Procedure, shortened: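 HepG2 cells were exposed for 72 hr to compounds at 0.39–200 uM (ten concentrations, duplicate) in 0.5% v/v final DMSO. Nuclei were stained with Hoechst 33342 after 3.7% formaldehyde fixation, imaged at 20x, and counted; fits bidirectional versus DMSO.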

[11] = APR_HepG2_P-H2AX_72hr: Apredica 72-hour HepG2 Assay for H2AX Phosphorylation (AID 2282916); settings: imaging, actives raise or lower the signal;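 note: phospho-histone H2A.x immunostain intensity per cell marking DNA damage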
Procedure, shortened: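 HepG2; cpd 0.39–200 uM ×10 conc, duplicates; 0.5% DMSO; 72 hr. Fix 3.7% formaldehyde 30 min RT, 0.5% Triton X-100 10 min. Anti-phospho-H2A.x 1:200 + Hoechst 2 ug/mL, 60 min RT; ArrayScan imaging.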

[12] = APR_HepG2_MitoMembPot_72hr: Apredica 72-hour HepG2 Assay for Mitochondrial Membrane Potential (AID 2282917); settings: imaging, actives raise or lower the signal
Procedure, shortened: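 HepG2 cells exposed 72 h to compounds at 0.39–200 uM (0.5% v/v DMSO, duplicates); MitoTracker Red CMXRos 250 nM loaded 30 min before 3.7% formaldehyde fixation, imaged by HCS fluorescence. Bidirectional fit versus DMSO.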

[13] = APR_HepG2_MitoticArrest_72hr: Apredica 72-hour HepG2 Assay for Mitotic Arrest (AID 2282918); settings: high-content imaging, actives raise or lower the signal
Procedure, shortened: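 Mitotic arrest in HepG2 is scored from phospho-histone H3 staining after 72 hr dosing across 0.39–200 uM, with DMSO at 0.5% v/v. Nuclei are identified by Hoechst 33342 and fluorescence intensity is quantified per cell.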

[14] = APR_HepG2_MicrotubuleCSK_72hr: Apredica 72-hour HepG2 Assay for Microtubule CSK Stabilty (AID 2282919); settings: HepG2 microtubule cytoskeleton, high-content imaging, actives raise or lower the signal
Procedure, shortened: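 HepG2 human liver cells were dosed for 72 h at ten concentrations from 0.39 to 200 uM in duplicate (0.5% v/v DMSO final). Fixed, permeabilized cells were immunostained for alpha-tubulin (Cy5) with a Hoechst counterstain and imaged at 20x.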

[15] = APR_HepG2_P-H2AX_24hr: Apredica 24-hour HepG2 Assay for H2AX Phosphorylation (AID 2282920); settings: high-content imaging, actives raise or lower the signal
Procedure, shortened: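 Signal comes from a FITC-labeled secondary detecting phospho-histone H2A.x in fixed HepG2 cells, quantified by automated imaging at 20x. Dosing ran 24 hr across 0.39–200 uM with 0.5% v/v DMSO.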

[16] = APR_HepG2_StressKinase_72hr: Apredica 72-hour HepG2 Assay for Stress Kinase (AID 2282921); settings: HepG2 stress kinase (phospho-c-Jun) imaging, actives raise or lower the signal
Procedure, shortened: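 Dose 0.39–200 uM (10 pts, duplicate), 0.5% DMSO; 72 h; fix 3.7% formaldehyde 30 min RT; Triton permeabilize; anti-phospho-c-Jun/Cy3 + Hoechst 60 min RT; image 20x; fit gain/loss vs DMSO.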

[17] = APR_HepG2_StressKinase_24hr: Apredica 24-hour HepG2 Assay for Stress Kinase (AID 2282922); settings: HepG2 stress kinase (phospho-c-Jun) imaging, actives raise or lower the signal
Procedure, shortened: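 HepG2 cells exposed 24 hr to compound at 0.39–200 uM (10 concentrations, duplicate), 0.5% v/v DMSO final. Fixed in 3.7% formaldehyde, permeabilized with Triton X-100, immunolabeled for phospho-c-Jun with Hoechst 33342; HCS fluorescence imaging, bidirectional fit versus DMSO.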

[18] = APR_HepG2_p53Act_72hr: Apredica 72-hour HepG2 Assay for p53 Activation (AID 2282923); settings: high-content imaging, actives raise or lower the signal;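 note: average cellular p53 protein immunofluorescence intensity in HepG2 cells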
Procedure, shortened: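 10-pt conc. 0.39–200 uM, duplicate, 0.5% DMSO; 72 hr exposure; 3.7% formaldehyde fix, 0.5% Triton perm; sheep anti-p53/Cy5 + Hoechst; ArrayScan 20x, 6 images/well; gain/loss fit vs DMSO.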

[19] = APR_HepG2_MitoMass_72hr: Apredica 72-hour HepG2 Assay for Mitochondrial Mass (AID 2282924); settings: high-content imaging, actives raise or lower the signal;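 note: MitoTracker Red CMXRos stain intensity per cell imaged as mitochondrial mass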
Procedure, shortened: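 HepG2 cells were exposed for 72 hr to compounds at 0.39–200 uM (ten concentrations, duplicate, 0.5% v/v DMSO final). Live cells were stained with 250 nM MitoTracker Red CMXRos for 30 min, then fixed in 3.7% formaldehyde and imaged by HCS fluorescence.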

[20] = APR_HepG2_MitoMembPot_24hr: Apredica 24-hour HepG2 Assay for Mitochondrial Membrane Potential (AID 2282911); settings: imaging, actives raise or lower the signal
Procedure, shortened: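 Human hepatoma HepG2 cultures received ten compound concentrations up to 200 uM for 24 hr. Membrane-potential dye signal, captured by automated fluorescence microscopy, was scored for gain or loss against DMSO controls.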

Measured: AC50

NC(=O)NN=Cc1ccc([N+](=O)[O-])o1
inactive: [3] | [5] | [6] | [7] | [8] | [12] | [16] | [17] | [19]
active: [1] 10.5 µM | [2] 81.4 µM | [4] 57.6 µM | [9] 56.7 µM | [10] 67.8 µM | [11] 77.3 µM | [13] 68.7 µM | [14] 85.4 µM | [15] 72 µM | [18] 67.3 µM

C=CCc1cc(S(=O)(=O)c2ccc(O)c(CC=C)c2)ccc1O
inactive: [1] | [3] | [5] | [20] | [12] | [14] | [16] | [17]
active: [2] 32 µM | [4] 97.8 µM | [6] 51.5 µM | [7] 52.7 µM | [9] 33.7 µM | [10] 73.2 µM | [11] 53.2 µM | [13] 71.3 µM | [15] 77.5 µM | [19] 58.5 µM

O=C(NO)C1(NS(=O)(=O)c2ccc(Oc3ccc(F)cc3)cc2)CCOCC1
active: [10] 65.4 µM | [11] 100 µM
not listed: [8] | [18]
inactive: all other assays above

OC(CCl)CCl
not listed: [20]
inactive: all other assays above

CCCCCOC(C)=O
not listed: [8] | [18]
inactive: all other assays above

CCc1ccc(O)c(C(C)(C)C)c1
active: [2] 98.1 µM | [4] 83.8 µM | [5] 80.7 µM | [6] 101 µM | [7] 105 µM | [10] 80.7 µM | [11] 79.6 µM | [13] 81.3 µM | [16] 84.8 µM | [18] 71.6 µM
inactive: [1] | [3] | [8] | [9] | [12] | [14] | [15] | [17] | [19]
